This is part of a sample that, as a whole, favours compounds with a hit. Of some 83,000 tested, about 20% had one in any assay.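 Step 1: grow cells in 96-well plates. Step 2: add test compound at a single concentration. Step 3: incubate 48 h. Step 4: record percent growth.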 Unmarked numbers belong to inactive results. Activity calls are given as the source filed them. How the source made its calls: active means growth percent below 10; inactive means the rest.

The assay relates to HS 578T breast. In words: NCI-60 one-dose screen, 48 h (100 = growth as untreated, 0 = no growth, -100 = all killed). To be noted: 10 µM unless noted.
For `CCSc1nnc(Nc2ccc(C(C)C)cc2)s1`, the growth is 132%.

On to `O=C(Cc1c(F)cccc1Cl)Nc1ccc(S(=O)(=O)Nc2ncccn2)cc1`, for which the growth is 111%.

Consider `CC1(C)OC2COC3(C(=O)O)OC(C)(C)OC3C2O1` (stereo not given), for which the growth is 101%.

Turning to `COc1cc(-n2nc(C(=O)Nc3ccc(C(=O)O)cc3)nc2-c2ccccc2)cc(OC)c1OC`, the growth is 97.5%.

Take `CN1CCN(CCCOc2ccc3nc(Nc4ccc(C(F)(F)F)c(Cl)c4)ccc3c2)CC1`: the growth was 16.3%.

`COc1ccc(S(=O)(=O)NCCNc2nccc(-c3c(-c4ccccc4)nc4sccn34)n2)cc1`: the growth is 47%.

In the case of `O=c1[nH]c(-c2cn(-c3ccc(Cl)cc3)nn2)nc2ccccc12`, the growth was 37%.

For the compound `COc1ccc(S(=O)(=O)Nc2cc(/C=C\c3cc(OC)c(OC)c(OC)c3)cc(OC)c2OC)cc1OC`, the growth was 8.3% (active).

On to `COc1ccc(-c2nc3sccn3c2-c2ccnc(NCCNS(=O)(=O)c3ccc(C(F)(F)F)cc3)n2)cc1`, for which the growth was 41%.

Take `CCN(CC)CCSc1c2ccc(Cl)cc2nc2ccc(OC)cc12`: the growth is 108%.

As for `COc1ncc(-c2ccc3ncnc(Nc4cccc(Cl)c4)c3c2)cc1NS(=O)(=O)CCN1CCOCC1`, the growth is -21.1% (active).

Consider `O=c1[nH]c(CN2CCN(c3ccccc3F)CC2)nc2sc3c(c12)CCC3`, for which the growth was 121%.

For `O=C(Nc1cccc(Cl)c1)c1cc([N+](=O)[O-])ccc1O`, the growth was 41.9%.

In the case of `Cc1cc(N/C=c2\sc3ncnn3c2=O)no1`, the growth is 98.9%.

With `c1ccc2c(c1)Oc1ccccc1C2C1c2ccccc2Oc2ccccc21`, the growth is 99.6%.

The record behind these values is PubChem BioAssay (NCI).
